The nature of assay [1]: ATG_PBREM_CIS: Attagene CIS-FACTORIAL HepG2 Assay for human Phenobarbital-responsive Enhancer Module (PBREM) (AID 2282955). Conditions: HepG2 PBREM cis-reporter, Attagene multiplexed transcription; actives raise or lower the signal. The method, boiled down: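 Multiplexed cis-reporter readout in human hepatoma HepG2 cells; PBREM-regulated transcript quantified after 24 h exposure by fluorescent RT-PCR fragment analysis. Signal changes up or down fitted relative to DMSO.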

Assay [2] deals with Paired box protein Pax-6 (Homo sapiens) (UniProt P26367). Briefly: ATG_Pax6_CIS: Attagene CIS-FACTORIAL HepG2 Assay for human Paired Box 6 (PAX6) (AID 2282956). Conditions: HepG2 CIS-FACTORIAL PAX6 reporter transcription, RNA readout; actives raise or lower the signal. The method, boiled down: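 Readout: reporter transcript fluorescence after RT-PCR and capillary electrophoresis. Cells: HepG2, transiently transfected with cis-regulated MRTUs. Exposure 24 h. Gain or loss of signal fitted bidirectionally relative to DMSO.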

Assay [3] is described as follows: ATG_PPRE_CIS: Attagene CIS-FACTORIAL HepG2 Assay for human Peroxisome Proliferator-activated Response Element (PPRE) (AID 2282958). Conditions: HepG2 PPRE cis-element reporter, Attagene transcription factor profiling; actives raise or lower the signal. In outline:
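DMSO served as negative control and baseline for bidirectional curve fitting. Signal came from PPRE-regulated reporter mRNA in HepG2 cells, measured 24 h post-dosing by RT-PCR, 6-FAM primer extension and capillary electrophoresis.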

A short description of assay [4]: ATG_RORE_CIS: Attagene CIS-FACTORIAL HepG2 Assay for human RAR-related Orphan Receptor Element (RORE) (AID 2282959). The following applies: HepG2 Attagene cis-factorial RORE reporter, mRNA; actives raise or lower the signal. In outline: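 Transfect HepG2 with MRTUs; treat 24 h; extract RNA; RT with oligo(dT); PCR with reporter-specific primers; 6-FAM primer extension; HpaI digest 2 h at 37 C; capillary electrophoresis. Fit vs DMSO, bidirectional.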

The nature of assay [5]: ATG_Sox_CIS: Attagene CIS-FACTORIAL HepG2 Assay for human SRY-box transcription factor (SOX) (AID 2282960). The following applies: HepG2 Attagene cis-factorial SOX reporter, mRNA; actives raise or lower the signal. In outline: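 Fluorescence-labelled cDNA fragments from reporter transcripts, sized by CE, give the signal. Cells: HepG2, transiently transfected with cis-regulated reporter units. Exposure 24 h; DMSO negative control; bidirectional curve fitting.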

The target of assay [6] is Transcription factor Sp1 (Homo sapiens) (UniProt P08047). The experiment in a line: ATG_Sp1_CIS: Attagene CIS-FACTORIAL HepG2 Assay for human Specificity Protein 1 (Sp1) (AID 2282961). Conditions: HepG2 Sp1 cis-reporter transcription, actives raise or lower the signal. In outline:
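Chemicals are dosed onto HepG2 cells transfected with multiple cis-promoter reporter constructs, and after 24 h reporter RNA is reverse-transcribed, PCR-amplified and resolved by capillary electrophoresis for fluorescence quantitation; activity is scored up or down against DMSO.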

A short description of assay [7]: ATG_SREBP_CIS: Attagene CIS-FACTORIAL HepG2 Assay for human Sterol Regulatory Element Binding (SREBP) (AID 2282962). The following applies: HepG2 Attagene cis-factorial SREBP reporter, mRNA; actives raise or lower the signal. The method, boiled down:
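Readout: fluorescent reporter-transcript peaks resolved by capillary electrophoresis after RT-PCR. Cells were human HepG2 carrying transfected cis-promoter reporter constructs, dosed for 24 h. Gain or loss of signal was fitted against DMSO controls.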

Assay [8] deals with Signal transducer and activator of transcription 3 (Homo sapiens) (UniProt P40763). Briefly: ATG_STAT3_CIS: Attagene CIS-FACTORIAL HepG2 Assay for human Signal Transducer and Activator of Transcription 3 (STAT3) (AID 2282963). The following applies: HepG2, Attagene cis-factorial STAT3 reporter transcription; actives raise or lower the signal. The method, boiled down:
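Cis-factorial format: endogenous transcription factors in HepG2 drive transfected reporter units. After 24 h treatment, reporter RNA was reverse-transcribed, amplified, FAM-labelled and HpaI-digested before CE analysis; activity scored in both directions against DMSO.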

Assay [9] is described as follows: ATG_TA_CIS: Attagene CIS-FACTORIAL HepG2 Assay for human TA Basal Promoter (AID 2282964). Conditions: HepG2 Attagene CIS-factorial TA basal promoter reporter; actives raise or lower the signal. The method, boiled down:
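Cis-factorial format in HepG2: reporters report endogenous factors, not chimeric Gal4 fusions. After 24 h treatment, reporter transcripts were measured by RT-PCR-capillary electrophoresis fluorescence, analysed bidirectionally versus DMSO.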

Assay [10] in a line: ATG_PXRE_CIS: Attagene CIS-FACTORIAL HepG2 Assay for human Pregnane X Receptor Element (PXRE) (AID 2282957). The following applies: HepG2 Attagene CIS-FACTORIAL PXRE reporter, mRNA; actives raise or lower the signal. The method, boiled down: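 Using HepG2 transfected with multiple reporter transcription units, endogenous factor-driven transcription was scored as reporter mRNA after 24 h exposure.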

Calls of active or inactive are those of the source. How the source made its calls: active means hit-call score of the fitted dose curve at least 0.9, where 1 is the maximum; inactive means score below 0.9.

Chain of Signal transducer and activator of transcription 3 (Homo sapiens) (P40763 whole entry, looked up): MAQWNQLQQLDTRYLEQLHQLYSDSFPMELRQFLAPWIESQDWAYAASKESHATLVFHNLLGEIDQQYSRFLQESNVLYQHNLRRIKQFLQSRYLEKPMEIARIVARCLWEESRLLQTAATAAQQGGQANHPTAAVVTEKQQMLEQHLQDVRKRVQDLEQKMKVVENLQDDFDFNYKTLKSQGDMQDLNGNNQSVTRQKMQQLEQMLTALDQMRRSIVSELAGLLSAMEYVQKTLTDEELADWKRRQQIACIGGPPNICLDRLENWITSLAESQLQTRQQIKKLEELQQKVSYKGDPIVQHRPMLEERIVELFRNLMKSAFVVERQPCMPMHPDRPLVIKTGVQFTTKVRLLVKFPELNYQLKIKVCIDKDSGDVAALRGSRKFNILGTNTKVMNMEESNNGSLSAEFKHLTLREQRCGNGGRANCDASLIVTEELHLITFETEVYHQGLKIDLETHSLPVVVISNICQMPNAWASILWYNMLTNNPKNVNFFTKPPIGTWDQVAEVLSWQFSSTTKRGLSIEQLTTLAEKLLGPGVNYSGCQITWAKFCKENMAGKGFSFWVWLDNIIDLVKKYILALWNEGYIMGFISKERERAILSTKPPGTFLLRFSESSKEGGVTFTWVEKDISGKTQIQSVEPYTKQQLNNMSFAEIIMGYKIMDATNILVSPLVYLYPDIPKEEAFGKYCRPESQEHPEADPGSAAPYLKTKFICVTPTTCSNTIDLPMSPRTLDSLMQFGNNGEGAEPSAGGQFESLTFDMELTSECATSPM
Chain of Paired box protein Pax-6 (Homo sapiens) (P26367 whole entry, looked up): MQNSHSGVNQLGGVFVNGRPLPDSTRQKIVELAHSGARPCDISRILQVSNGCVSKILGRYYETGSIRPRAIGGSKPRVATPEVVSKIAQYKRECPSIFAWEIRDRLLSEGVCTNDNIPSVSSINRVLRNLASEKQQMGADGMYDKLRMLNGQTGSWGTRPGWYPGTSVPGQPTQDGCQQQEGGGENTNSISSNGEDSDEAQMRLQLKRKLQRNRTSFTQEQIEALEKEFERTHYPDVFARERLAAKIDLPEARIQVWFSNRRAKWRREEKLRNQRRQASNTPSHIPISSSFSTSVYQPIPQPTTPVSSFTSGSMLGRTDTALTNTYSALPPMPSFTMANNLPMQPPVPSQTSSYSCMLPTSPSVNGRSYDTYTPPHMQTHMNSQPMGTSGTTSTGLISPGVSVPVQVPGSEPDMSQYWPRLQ
Chain of Transcription factor Sp1 (Homo sapiens) (P08047 whole entry, looked up): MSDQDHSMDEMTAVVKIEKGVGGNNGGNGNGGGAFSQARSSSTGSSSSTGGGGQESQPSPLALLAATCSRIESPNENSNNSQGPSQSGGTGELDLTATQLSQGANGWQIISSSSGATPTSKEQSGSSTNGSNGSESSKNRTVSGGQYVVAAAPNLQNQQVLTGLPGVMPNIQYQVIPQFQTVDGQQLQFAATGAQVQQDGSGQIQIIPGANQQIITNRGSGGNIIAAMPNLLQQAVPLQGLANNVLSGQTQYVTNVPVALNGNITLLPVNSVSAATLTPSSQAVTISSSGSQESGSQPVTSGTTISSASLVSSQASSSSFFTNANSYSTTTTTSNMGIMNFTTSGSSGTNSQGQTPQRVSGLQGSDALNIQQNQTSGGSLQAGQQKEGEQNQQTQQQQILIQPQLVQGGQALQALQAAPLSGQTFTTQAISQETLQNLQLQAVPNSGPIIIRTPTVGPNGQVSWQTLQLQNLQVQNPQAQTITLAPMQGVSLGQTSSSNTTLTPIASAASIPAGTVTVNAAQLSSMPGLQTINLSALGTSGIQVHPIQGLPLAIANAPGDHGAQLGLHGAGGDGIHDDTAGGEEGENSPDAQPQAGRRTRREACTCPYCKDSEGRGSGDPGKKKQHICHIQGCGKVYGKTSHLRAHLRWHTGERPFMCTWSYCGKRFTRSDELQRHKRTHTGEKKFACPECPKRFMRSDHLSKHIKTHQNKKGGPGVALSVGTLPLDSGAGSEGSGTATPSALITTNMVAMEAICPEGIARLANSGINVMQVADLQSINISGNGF

A word on the AC50: it is the concentration giving half of the maximal activity seen. On to `CC(O)C#CC(C)O` (stereo not drawn), for which the result in assay [1], in assay [3], in assay [4], in assay [7], in [8] and in [9] was inactive. Besides, the AC50 in assay [2] was 81.3 µM (active); in [5], 77.1 µM (active); in [6] it was 73.1 µM (active).
For the compound `C=C(C)CCCC`, the result in assay [1], in assay [2], in assay [3], in assay [4], in [5] and in [7] was inactive. In assay [9], the compound was classed as inactive.
In the case of `Oc1ccc2c(c1)CCC2`, the result in [1], in assay [2], in assay [10], in assay [3], in assay [4] and in [5] was inactive. Also, the outcome in assay [7] and in [9] was inactive.
In the case of `O=C(O)C(F)(F)C(F)(F)C(F)(F)OC(F)(C(F)(F)F)C(F)(F)F`, the outcome in assay [1], in [2], in assay [4], in [5], in [6] and in assay [7] was inactive. In addition, the outcome in [9] was inactive. Besides, in assay [3], the AC50 was 45.9 µM (active).
Turning to `OCC(F)(F)C(F)(F)C(F)(F)C(F)(F)C(F)(F)C(F)(F)CO`, the result in [1], in assay [3], in assay [4], in assay [5], in [6] and in [7] was inactive. The compound was classed as inactive in assay [8] and in assay [9]. In addition, the AC50 in [10] is 70.6 µM (active).
As to `CC(C)CCCC(C)CCO` (stereo not drawn), the outcome in [1], in assay [2], in assay [3], in [4], in assay [5] and in assay [7] was inactive. In addition, the compound was classed as inactive in [8] and in assay [9].
As for `CCC(C)CO` (stereo not drawn), the result in assay [1], in [2], in assay [3], in [4], in assay [5] and in [6] was inactive. The outcome in assay [7], in [8] and in assay [9] was inactive.
With `O=C1c2ccccc2C(=O)c2c(Cl)cccc21`, the result in assay [1], in assay [2], in [3], in assay [4], in assay [5] and in assay [7] was inactive. The compound was classed as inactive in assay [8] and in [9].
In the case of `OCCC(O)CO` (stereo not drawn), the result in assay [1], in assay [2], in assay [10], in assay [3], in [4] and in assay [5] was inactive. The outcome in [7] and in assay [9] was inactive.
For `O=S(=O)(OCC(F)(F)F)C(F)(F)C(F)(F)C(F)(F)C(F)(F)F`, the result in assay [1], in assay [2], in [10], in assay [3], in [4] and in assay [5] was inactive. For the same compound, the result in assay [7] and in [9] was inactive.
For the compound `O=C(O)C(F)(F)C(F)(F)C(F)(F)C(=O)O`, the result in [1], in assay [2], in assay [3], in [4], in [5] and in [6] was inactive. For the same compound, the call in assay [7], in assay [8] and in assay [9] was inactive.
For the compound `NC(=O)C(F)(F)C(F)(F)C(F)(F)C(F)(F)C(F)(F)C(F)(F)C(F)(F)F`, the outcome in assay [1], in assay [3], in assay [4], in assay [5], in assay [6] and in assay [7] was inactive. In addition, the compound was called inactive in [8] and in assay [9].
For `Cc1cnccn1`, the result in assay [1], in assay [10], in assay [3], in assay [4], in assay [5] and in assay [6] was inactive. Further, the compound was called inactive in [7], in assay [8] and in assay [9].
On to `COC(F)(C(F)F)C(F)(F)F` (stereo not drawn), for which the result in assay [1], in assay [10], in [3], in [4], in assay [5] and in assay [7] was inactive. The call in assay [8] and in [9] was inactive.
With `CCCCCCCC/C=C\CCCCCCCC(=O)N(C)CC(=O)O`, the outcome in assay [1], in assay [4], in assay [5], in assay [6], in assay [8] and in assay [9] was inactive. The AC50 in assay [10] is 16 µM (active); in [3] it was 3.73 µM (active); in assay [7] it was 11.1 µM (active).
On to `CC(C)OC(=O)COc1ccc(Cl)cc1Cl`, for which the result in assay [1], in [3], in assay [4], in assay [5], in [6] and in [7] was inactive. Besides, the result in assay [8] and in [9] was inactive. The AC50 in assay [10] was 68.8 µM (active).
For the compound `O=C=NCc1cccc(CN=C=O)c1`, the result in [1], in assay [10], in assay [3], in assay [4], in assay [5] and in assay [6] was inactive. Moreover, the compound was classed as inactive in assay [7], in [8] and in assay [9].
With `CCc1cc(Cc2cc(CC)c(N)c(CC)c2)cc(CC)c1N`, the outcome in assay [1], in [3], in [4], in assay [8] and in assay [9] was inactive. The AC50 in assay [10] was 1.1 µM (active); in assay [5], 29.3 µM (active); in assay [7], 3.95 µM (active).
On to `CCN=C1C=CC(=C(c2ccc(N(CC)CC)cc2)c2ccc(N(CC)CC)cc2)c2ccccc21`, for which the AC50 was 0.0478 µM (active) in assay [1], 0.068 µM (active) in [4], 0.0762 µM (active) in assay [5] and 1.23 µM (active) in assay [9]. Moreover, the compound was called inactive in assay [3], in assay [6], in [7] and in assay [8].
On to `CCOCOCC`, for which the result in [1], in assay [10], in [3], in assay [4], in [5] and in assay [6] was inactive. The call in assay [7], in [8] and in assay [9] was inactive.

These data come from PubChem BioAssay (EPA / NIEHS).
